Assay outcomes as filed in PubChem BioAssay.
A selection: hits, their analogues and other compounds. The true share with any hit is near 3%.
15-hLO inh: 15-hLO (ALOX15) enzyme inhibition; Potency, µM (highest dose often 57.1 µM), hits mostly inhibitors; 1.4% of 74,000 active; purified 15hLO-1, xylenol orange hydroperoxide absorbance; note: nearly all actives have a fitted effect of over 55% in size
Target sequence (P16050 whole entry, looked up): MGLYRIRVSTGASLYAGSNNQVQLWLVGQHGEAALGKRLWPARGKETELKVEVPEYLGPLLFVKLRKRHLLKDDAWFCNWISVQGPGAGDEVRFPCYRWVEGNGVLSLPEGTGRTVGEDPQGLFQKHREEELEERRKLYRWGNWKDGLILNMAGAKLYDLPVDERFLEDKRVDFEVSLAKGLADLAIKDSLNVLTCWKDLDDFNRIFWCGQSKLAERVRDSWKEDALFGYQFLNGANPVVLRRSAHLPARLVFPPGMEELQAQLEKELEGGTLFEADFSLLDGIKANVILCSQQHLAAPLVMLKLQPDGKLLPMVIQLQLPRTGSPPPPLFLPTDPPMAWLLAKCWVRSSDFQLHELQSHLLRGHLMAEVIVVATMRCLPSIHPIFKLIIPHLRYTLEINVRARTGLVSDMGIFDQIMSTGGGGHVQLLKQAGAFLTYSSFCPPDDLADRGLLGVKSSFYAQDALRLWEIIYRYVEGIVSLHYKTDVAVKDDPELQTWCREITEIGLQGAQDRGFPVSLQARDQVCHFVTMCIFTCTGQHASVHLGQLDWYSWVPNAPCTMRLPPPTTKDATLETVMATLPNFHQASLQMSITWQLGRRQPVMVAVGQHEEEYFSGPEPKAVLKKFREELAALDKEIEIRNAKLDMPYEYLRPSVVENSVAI
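Quantitative HTS in 25 mM Hepes pH 7.5 containing 0.01% Triton X-100: human 15hLO-1 at 40 nM, arachidonic acid at 50 uM, 6 min turnover. Product quantified via ferrous oxidation/xylenol orange, 573:405 nm absorbance ratio.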
TSHR agonist: agonists of human thyroid stimulating hormone receptor; P16473; HEK293-CNG-TSHR cells (CNG channel as cAMP sensor), membrane potential dye, cAMP; Potency, µM (doses to about 57.1 µM), most hits filed as activators; 0.48% of 73,000 active; AID 926; active = well fitted activation curve with a large enough effect in the main read-out, with a control signal flat, not every such curve was filed as active; inconclusive = small, poorly fitted or top-dose-only effect, or a change in a side signal; inactive = no such curve, though single readings can be large or run the other way; reference of the percent scale not stated here;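 note: the control signal comes from parental cells without the receptor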
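HEK 293 cells stably expressing TSHR and a modified CNG channel, with CNG-only parental cells as counterscreen, were preloaded 60 min at room temperature with membrane potential dye containing 100 uM RO 20-1724. Compound exposure was 30 min, and depolarization was read as fluorescence at 590 nm.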
Caspase-7 inhib: caspase-7 (human) inhibition, allosteric or competitive | AID 889 | Potency, µM (series often up to 57.5 µM), usual class: inhibitors | recombinant caspase-7, Ac-DEVD-AFC fluorescence rate | 0.02% of 75,000 active; active = well fitted inhibition curve with a large enough effect in the main read-out, with a control signal flat, not every such curve was filed as active; inconclusive = small, poorly fitted or top-dose-only effect, or a change in a side signal
ALOX15B inhib: 15-hLO-2 (ALOX15B) enzyme inhibition. O15296. purified 15hLO-2, xylenol orange hydroperoxide absorbance. Potency, µM (titrated, usually from 57.1 µM), actives largely listed as inhibitors. 0.56% of 110,000 active; note: nearly all actives have a fitted effect of over 60% in size
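Screening format was qHTS against 50 nM purified 15hLO-2 in Hepes pH 7.5 with detergent. Activity follows hydroperoxide formation from 45 uM arachidonic acid, measured as 573:405 nm absorbance ratio of the ferric-xylenol orange complex.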
Casp1 inh: allosteric or competitive inhibitors of human caspase-1; P29466; Caspase-1 enzyme, Ac-WEHD-AFC fluorogenic rate; Potency, µM (doses to about 57.5 µM), most hits filed as inhibitors; 0.03% of 75,000 active
HEK293 cAMP ctrl: counter-screen for TSHR agonists: cAMP increase in parental HEK293; parental HEK293 CNG cAMP sensor, membrane potential fluorescence; Potency, µM (top dose mostly 57.1 µM), usual class: activators; 2.5% of 73,000 active; note: nearly all actives have a fitted effect of over 55% in size
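Counterscreen for endogenous-receptor signalling: CNG-channel HEK 293 cells report cAMP rise by membrane depolarization. After 60 min dye equilibration with 100 uM RO 20-1724, compounds incubated 30 min before bottom-read fluorescence at 590 nm.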
A number is an active result; – = inactive; ? = inconclusive; · = not tested or not shown; [ ] = remark or other dose. Unless noted, calls come from the whole dose curve; as a rule, active = well fitted curve in the direction sought with a large enough effect; inconclusive = small, poorly fitted or top-dose-only effect, or another doubt; inactive = no such curve, though single readings can be large; an effect the other way counts as inactive or inconclusive.

SMILES | 15-hLO inh | TSHR agonist | Caspase-7 inhib | ALOX15B inhib | Casp1 inh | HEK293 cAMP ctrl
CC(C)CN1CCc2nc(-c3ccccc3)c3c(c2CC1)COC(C)C3 (stereo not drawn) | –[11.4 µM] | –[11.4 µM] | –[11.5 µM] | · | –[11.5 µM] | –[11.4 µM]
CC(N=C1NS(=O)(=O)c2ccccc21)c1ccccc1 (stereo not drawn) | – | – | – | – | – | –
CC(=O)c1c(C(C)=O)c(C)n(Cc2ccc3c(c2)OCO3)c1C | – | ? | – | – | – | 12.6µM
CO[C@@H]1COC(=O)CC=C[C@@H](C)[C@@H]2C=C[C@H](O)[C@@H](COC(=O)[C@H](C)NC(=O)CC=C[C@H]1C)O2 | –[11.4 µM] | –[11.4 µM] | –[11.5 µM] | · | –[11.5 µM] | –[11.4 µM]
Cc1noc(C)c1CSc1ccccc1C(=O)N1CCN(c2ccccc2)CC1 | – | 3.16µM | – | · | – | –
Nc1nonc1-c1nc2ccccc2n1CC(=O)O | · | · | · | – | · | ·
C=C(C)CSC1=C(C#N)C(c2ccccc2Cl)CC(=O)N1 (stereo not drawn) | 16µM | · | – | – | – | –
CN1CCN(c2nc(-c3ccoc3)nc3ccccc23)CC1 | – | 5µM | – | – | – | –
COc1cc2nc(N3CCN(C(=O)[C@@H]4COc5ccccc5O4)CC3)nc(N)c2cc1OC | – | – | – | – | – | –
O=C(NCc1ccc(F)cc1)C1CCN(C(=O)NCc2ccccc2)CC1 | – | ? | – | – | – | 3.98µM
CC(CN(C)C)NC(=O)c1ccc(Cc2nc3ccccc3[nH]2)cc1 (stereo not drawn) | – | – | – | · | – | –
O=C(NCc1ccco1)C(c1cccs1)N(Cc1ccccc1)C(=O)Cn1nnc2ccccc21 (stereo not drawn) | – | ? | – | – | – | 10µM
COc1ccc(CNc2ncncc2-c2ccccc2Cl)c(OC)c1 | – | ? | – | – | – | 32µM
CCOC(=O)c1cc(-c2ccccc2)sc1NC(=S)Nc1cc(C)ccn1 | · | · | · | 10µM | · | ·
O=C(Nc1cccc(F)c1)N1CCCC2(CCN(C(=O)c3ccco3)CC2)C1 | 0.32µM | – | – | – | – | –
O=C(Nc1ccc([N+](=O)[O-])cc1Cl)c1cc(Cl)ccc1O | – | ? | – | – | – | 0.501µM
CN(C(=O)c1ccccc1C(=O)O)C1CC(C)(C)NC(C)(C)C1 | ? | – | – | · | – | –
COc1cccc(C2=CC(c3ccc(C)cc3)n3ncnc3N2)c1 (stereo not drawn) | – | ? | ? | – | · | 15.8µM
COC(=O)[C@@H]1CC[C@H](C)[C@@H](c2ccc(C)cc2)N1C(=O)c1ccc(/C=N\O[C@@H]2O[C@H](COC(C)=O)[C@H](OC(C)=O)[C@H](OC(C)=O)[C@H]2OC(C)=O)cc1 | –[11.4 µM] | –[11.4 µM] | –[11.5 µM] | · | –[11.5 µM] | –[11.4 µM]
CC1=C(C(=O)OCc2ccccc2)C(c2ccc(C(C)(C)C)cc2)NC(=O)N1CCCCCC(=O)O (stereo not drawn) | ? | ? | – | – | ? | 20µM
Cc1cccc(CNc2cc(-c3cccnc3)ncn2)c1 | – | – | – | – | – | –
C[C@@H](CN1CCC(Cc2ccccc2)CC1)[C@H](O)c1ccc(O)cc1 | – | – | – | – | – | –
O=C1[C@H]2[C@H]3[C@H](O)[C@H](O)C/C(=N/OC[C@@H](O)COCc4ccco4)[C@@H]3CC[C@@H]2C(=O)N1Cc1ccccc1 | –[11.4 µM] | –[11.4 µM] | –[11.5 µM] | · | –[11.5 µM] | –[11.4 µM]
O=C(NCCc1ccccc1)C1CCN(S(=O)(=O)N2CCCC2)CC1 | – | ? | – | – | – | 25.1µM
Cc1ccc(CN(C(=O)Cn2nnc3ccccc32)C(C(=O)NCc2ccco2)c2cccs2)cc1 (stereo not drawn) | – | ? | – | – | – | ?
SMILES | 15-hLO inh | TSHR agonist | Caspase-7 inhib | ALOX15B inhib | Casp1 inh | HEK293 cAMP ctrl
O=C(NCc1ccc2c(c1)OCO2)c1cccc(C(=O)NCc2ccc3c(c2)OCO3)c1 | – | – | – | – | – | –
Cn1cc(S(=O)(=O)N2CCN(c3ccccc3)CC2)c(=O)n(C)c1=O | · | · | · | – | · | ·
O=C(Nc1nc(-c2ccccc2)ns1)c1cccs1 | – | – | – | – | – | –
O=C(Nc1ccc(F)cc1)N1CCN(c2ccc3nnc(-c4ccc(F)cc4)n3n2)CC1 | · | · | · | – | · | ·
COCCN(CCOC)c1ncc(Cl)c(C(=O)c2c(C)cc3ccccn23)n1 | ? | ? | – | – | – | 32µM
CCN1C(C)=C(C(=O)OC)C(c2ccccc2)N2C(=O)[C@](O)(C(=O)OC)CC(C(C)=O)=C12 (stereo partly drawn) | –[11.4 µM] | –[11.4 µM] | –[11.5 µM] | · | –[11.5 µM] | –[11.4 µM]
COC(=O)c1ccc(C(NC(=O)OCc2ccccc2)/C(F)=C/[C@@H](C)C(=O)N(C)Cc2cccnc2)cc1 (stereo partly drawn) | – | · | – | – | – | –
CCOC(=O)c1sc(NC(=O)CSc2nnc(-c3ccco3)n2CC)c(C(=O)OCC)c1C | 6.31µM | ? | – | –[11.4 µM] | – | ?
O=C(Nc1cccc(F)c1)N1CC[C@@]2(CCCN(C(=O)c3ccco3)C2)C1 | – | ? | – | – | – | ?
CCn1c(SCC(=O)N2CCCc3ccccc32)nc2cccnc21 | – | – | – | – | – | –
CCCCc1c2ccccc2nc2[nH]c3ccccc3c12 | · | ? | – | – | – | 12.6µM
CC(C)CC(=O)Nc1c2c(nn1-c1ccc(F)cc1)CSC2 | – | ? | – | · | – | ?
C=C(C)CSc1nnc(-c2cccc(S(=O)(=O)N(C)C)c2)n1-c1cc(OC)ccc1OC | – | ? | – | – | – | 13µM
CCOC(=O)c1[nH]c(C)c(C(=O)NC2CCCC2)c1C | – | ? | – | – | – | 25.1µM
CC(C)=CCC/C(C)=C/CO/N=C1/C[C@@H](O)[C@@H](O)[C@@H]2[C@@H]3C(=O)N(C4CCCCC4)C(=O)[C@H]3CC[C@@H]12 | –[11.4 µM] | –[11.4 µM] | –[11.5 µM] | · | –[11.5 µM] | –[11.4 µM]
COC(=O)c1cccc(NC(=O)c2cc3sccc3n2C)c1 | – | ? | – | – | – | 13µM
COC(=O)C/C=C\[C@H](C)[C@@H](OC)c1ccccc1Br | –[11.4 µM] | –[11.4 µM] | –[11.5 µM] | · | –[11.5 µM] | –[11.4 µM]
Cc1ccc(NC(=O)c2ccc(Cl)c(N3C(=O)C=CC3=O)c2)cc1 | · | · | · | 0.316µM | · | ·
CCCCCCN(C(=O)CCCCCN1C(=O)NC(c2ccc(C3CCCCC3)cc2)C(C(=O)OCc2ccccc2)=C1C)C(C(=O)NCCCC)c1ccc(OCC(=O)OC)c(C(=O)OC)c1 (stereo not drawn) | – | – | – | – | – | –
Cc1ccsc1C1C=C(c2cccc(Br)c2)Nc2ncnn21 (stereo not drawn) | 15.8µM | ? | ? | – | · | ?
COC(=O)/C(C#N)=C1/SC=C(C)N1c1ccccc1 | · | · | · | – | · | ·
Cc1ccc(-n2ncc3c(=O)[nH]c(SCC(=O)N4CCN(c5ccccc5)CC4)nc32)cc1 | – | ? | – | · | – | ?
O=C1NCCCc2c1oc1ccc(O)cc21 | – | – | – | ? | – | –
Cc1cc(-c2nc3ncccc3o2)ccc1NC(=O)CC(C)C | – | – | – | · | – | –
CCN(CCCNC(=O)CC1Oc2ccc(C)cc2NC1=O)Cc1ccccc1 (stereo not drawn) | 10µM | – | – | · | – | –
SMILES | 15-hLO inh | TSHR agonist | Caspase-7 inhib | ALOX15B inhib | Casp1 inh | HEK293 cAMP ctrl
COc1ccc(Cc2nnc(SCC(=O)c3ccc(OC)cc3)o2)cc1 | – | ? | – | – | – | 32µM
NC(=O)c1c(NC(=O)CSc2nnc(-c3ccco3)n2-c2ccccc2)sc2c1CCC2 | 25.1µM | ? | – | ? | – | ?
Cc1nc2nc(SCC(=O)NCc3ccco3)nn2c(C)c1Cc1c(F)cccc1Cl | – | ? | – | – | – | ?
N#Cc1nc(COc2ccccc2)oc1N1CCN(Cc2ccccc2)CC1 | – | ? | – | – | – | 13µM
Cc1cc(C)n(-c2nnc(C)n2/N=C/c2ccco2)n1 | · | · | · | – | · | ·
CCC(C)N(C(=O)Cn1nnc2ccccc21)C(C(=O)NCc1ccco1)c1cccc(OC)c1 (stereo not drawn) | – | ? | – | – | – | 16µM
O=C(CC12CC3CC(CC(C3)C1)C2)NCC(=O)N1CCc2ccccc2C1 | · | · | · | – | · | ·
